This passage reports PBM binding z-score results from the supplement of paper PMC6555819.

The subject of this assay is PPARg:RXRa 270nM:90nM, anti-RXR (NR concentration 270 nM, RXRa partner concentration 90 nM). The assay can be described thus: PBM binding z-score (relative to random genomic background probes); higher = stronger binding; sequences stand for … in GC…GCGATTGACAGCGTAGAATGAAGG
The method in brief: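 Binding z-scores take random background probes as their reference. They come from custom Agilent 4×180K protein-binding microarrays incubated 1 h with ligand-free nuclear receptor dimers, with antibodies against each partner (one per run) detecting binding. Scanned fluorescence was regression-normalized.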
ATATGTAGGTTAGCTGGGGTCGTTCAGACTAGGC: the PBM binding z-score was 3.57. As for ACTATTAGTGGACTTAGGGCAACCGATACGACGC, the PBM binding z-score worked out at 0.348. CGTCCAAGGTCATGGTCAGTGAAAGAGACTCGAA had a PBM binding z-score of 5.75. Turning to TCTTGTTGATCAAGCAGGTTAAGAAAGCCTGAGT, the PBM binding z-score was determined as 1.11. GTACCAAGGTGAATAGATCGTTGATGAGTAGGCG gave a PBM binding z-score of 0.705. GCTCGAAGGACAAGGTCAGAGCTTTGTCCGTAGA displayed a PBM binding z-score of 1.72.

Sequence TCGAGTAGGTTACCAATGGGGCATACAGCTTTCT came in with a PBM binding z-score of 1.68. As to GCTGCTAGGTCACGTTGGTCAGCTAACGGGTACG, the PBM binding z-score is 3.87. In the case of CGTCCAAGGTCAGCAGGTCTGTGAAAGCGACGTG, the PBM binding z-score turned out to be 3.06. Sequence ACTTACGGGTCAACGAGGATATAGCACGCGTATA came in with a PBM binding z-score of 5.19.

With CTACCAAGGTGAACAAGGTGGTTGATTACTATTC, the PBM binding z-score was 0.416.

In turn, GGAACGAGTGCAAAGTTGATAGCATCTGTCGACG displayed a PBM binding z-score of 3.33. For CGTCCAAGGTCAGCATGTCAGTGAAAGCGACGTG, the PBM binding z-score came out at 3.09. As to ATATGTAGGTTTGCTGGGGTCATTCAGACTAGGC, the PBM binding z-score was determined as 3.1. In turn, TCTAGCAGGCCAGAGGGTCAATCAAGAGGTACGG yielded a PBM binding z-score of 3.01. Regarding GATGCTAGGTCAACTGATGGTCAGCTAAAGCTCG, the PBM binding z-score was 2.97. The value for GCTATTAGTTAAAAGGGCAACCGAATGATTCTCG was 3.45. The sequence ATCTCTAGCTAAAGATAGTTCAGTGAATGCAAAT returned a PBM binding z-score of -0.271. Turning to GATACAGGTTCAGCTAGAGGCCAGAGTATGGAAA, the PBM binding z-score amounted to 0.117. The value for CCTTACGGGTCACTCCAGGTTAAAGCATCGGAGT was 4.06.

In the case of TCTTGTAGATCAAAGGTTAAGAATGCCGAAGCCT, the PBM binding z-score amounted to 7.95.

TAGCCTAGGTCTGATCGGGCCAGTATACGCTATA displayed a PBM binding z-score of -0.669. As to ACTAGCAGGCCATGTTTGGGTCACTCAAACAAAG, the PBM binding z-score is 0.304. Consider GCTGCTAGGTCAAGTTGGTCAGCTAACGGGTACG, for which the PBM binding z-score came out at 2.94. Sequence CAAACTACGTCAAGAGGTCAAAGTCCGCTTCCCG registered a PBM binding z-score of 4.83. The value for AGTTACGGGTCAACGAGGTTATAGCACGCGTATA was 5.55.

Take ATCGCTAGGTAAAGTTCAGTGAAAGATCGATAGA: the PBM binding z-score turned out to be 3.26. The value for GCTGCTAGGTAAACTGATGGTCAGCTAAAGCTCG was -0.644; that for TCATATAGGTAAATGCTAGGTGCAAGTCCGATCT was 2.08; that for CGTCCTAGGTCAAGGTCAGTGAAAGAGACTCGAA was 4.45. The value for GCATATAGGTAATAAAAGGTGAAAGTCCGATTGT was 2.12. The value for GCGACTGGGGCATCAGCAGGTCACCATAACTTAA was 2.13; that for CCTCGGAGGACAGAAGCTCAGAGCTGTCCGCTTT was -1.61. Consider TCTATTAGTTGAAGGGCAAGCGACGAGTCCGTTT, for which the PBM binding z-score stood at 2.29. The value for TGTCAAAGTTCAAACGTAACGTAAGTATCCACAC was 7.51. In turn, CCTTACGGGTCACTGCAGGTTATAGCATCGGAGT returned a PBM binding z-score of 4.35. With CTAACTAGGTCAGAACAGGACAGTGAAGGATGAT, the PBM binding z-score is 4.91. The value for TCTCGGAGGACACGATAGGTCAGAGCTCGACATC was 1.43; that for AAACCAAGGTGATCGTGAGGTCGTTGATACTAAC was 0.544. CATACAGGGTCAGCTAGGCCAGAGTAGGGACGGC gave a PBM binding z-score of 3.06.
